From PubChem BioAssay
The list is not random: actives were taken first. Their share in the collection is about 7.8%.
Lassa entry inh: Lassa virus entry inhibition. AID 540256. Potency, µM (series often up to 37.9 µM), inactives show top-dose activity change, negative = inhibition, actives largely listed as inhibitors. Lassa virus pseudotype entry inhibition, cell reporter. hit rate 1.2% among 300,000; calls by dose curve; tested in HEK293 cells; also: potency is read from the fitted curve at half-maximal effect; nearly all actives have a fitted effect of over 50% in size
Vaccinia Venus: vaccinia inhibition (Venus reporter) | Potency, µM (doses to about 36.5 µM), without a hit: top-dose activity change, negative = inhibition, most hits filed as inhibitors | hit rate 0.46% among 330,000 | Vaccinia virus Venus reporter expression, fluorescence; calls by dose curve; tested in A549 cells; also: potency is read from the fitted curve at half-maximal effect; nearly all actives have a fitted effect of over 30% in size
Marburg entry inh: inhibitors of Marburg virus binding or cell entry. Marburg virus pseudotyped entry inhibition, cell reporter. Potency, µM (top dose mostly 37.8 µM), without a hit: top-dose activity change, negative = inhibition, usual class: inhibitors. hit rate 1.8% among 300,000. AID 540276; calls by dose curve; tested in HEK293 cells; also: potency is read from the fitted curve at half-maximal effect
Vaccinia mCherry: vaccinia inhibition (mCherry reporter) | Potency, µM (titrated, usually from 36.5 µM), inactives show at the top dose activity change, negative = inhibition, actives largely listed as inhibitors | AID 720579 | Vaccinia virus mCherry reporter infection, fluorescence | hit rate 0.63% among 310,000; calls by dose curve; tested in A549 cells; also: potency is read from the fitted curve at half-maximal effect; nearly all actives have a fitted effect of over 35% in size
HCV inh: inhibitors of hepatitis C virus infection. hit rate 3.4% among 340,000. AID 651820. Potency, µM (top dose mostly 41.8 µM), for the others: top-dose activity change, negative = inhibition, actives largely listed as inhibitors. Huh7.5.1 HCVcc-Cre infection, luciferase reporter, 44 h; active = well fitted inhibition curve with a large enough effect; inconclusive = small, poorly fitted or top-dose-only effect, or another doubt; inactive = no such curve, though single readings can be large or run the other way; also: potency is read from the fitted curve at half-maximal effect
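Compounds are dispensed onto cells plated 4 h earlier at 1,000 per well, with HCVcc-Cre virus (about 0.5 moi) added next. Following 44 h of culture, luminescent signal is measured for 15 sec after 15 min with substrate at room temperature.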
HCMV inh: inhibitors of human cytomegalovirus; AID 1259415; activity change, negative = inhibition, % at 57.5 µM; HFF cells, HCMV-luciferase reporter, 72 h; active compounds read low; hit rate 4.5% among 410,000; in the data active = activity change below about -60%; inconclusive = no clear call, values can overlap the other calls; inactive = above about -39%
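Screen run at 2 compound doses on HFFs infected with reporter HCMV, MOI 1 PFU/cell. Luciferase activity from cell lysates at 72 h post infection gave inhibition relative to buffer-only and Salinomycin wells.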
An asterisk follows results filed as active; [ ] = dose if it differs, or a comment. % is scaled to controls: 0 for no effect and ±100 for the full control effect.

For Cc1ccc(/C=C2\SC(=S)N(CCC(=O)N3CCCCC3)C2=O)cc1 the results were Lassa entry inh 9.7%, Vaccinia Venus 2.0%, Marburg entry inh -3.6%[46.1 µM], Vaccinia mCherry -13.5%, HCV inh 5.4% and HCMV inh 5.6.
For OCCCc1ccc(O)c(O)c1 the results were Vaccinia Venus -2.2%, Vaccinia mCherry -4.8%, HCV inh -11.5% and HCMV inh 0.1.
`Cc1c(Cc2ccc3c(c2)OCO3)sc(NC(=O)C(C)(C)C)c1C#N` gave Vaccinia Venus -21.5%, Vaccinia mCherry -15.9%, HCV inh 11.2µM* and HCMV inh -33.0.
Screening NNc1nnc2c3cc(F)ccc3n(Cc3ccccc3)c2n1 returned Lassa entry inh inconclusive, Vaccinia Venus -15.5%[7.34 µM], Marburg entry inh inconclusive, Vaccinia mCherry -28.7%[7.34 µM], HCV inh inconclusive and HCMV inh -94.7*.
CCN(Cc1ccc(Cl)s1)C(=O)c1cccc(OCc2c(C)noc2C)c1 was read as Lassa entry inh inconclusive, Vaccinia Venus -20.8%, Marburg entry inh -26.3%, Vaccinia mCherry -12.0%, HCV inh inconclusive and HCMV inh -27.6.
Screening CN1C(=O)c2ccccc2Sc2ccc(NC(=O)COc3ccccc3)cc21 returned Lassa entry inh inconclusive, Vaccinia Venus -24.4%, Vaccinia mCherry -9.8% and HCMV inh -63.5*.
`O=C(CCCCCn1c(=O)[nH]c2ccccc2c1=O)N1CCN(Cc2ccc3c(c2)OCO3)CC1` gave Lassa entry inh 16.4µM*, Marburg entry inh inconclusive, HCV inh inconclusive and HCMV inh -18.7.
CCOC(=O)c1cc(-c2ccc(OC)cc2)n(CCC(=O)NCc2ccc(OC)cc2)c1C was read as Lassa entry inh -22.9%[46.1 µM], Vaccinia Venus -4.2%, Vaccinia mCherry 0.5% and HCMV inh 13.0.
Screening CC(C)[C@H](CO)N(Cc1cccc(F)c1)c1nc(Nc2cccc(Cl)c2)c2ncn(C(C)C)c2n1 returned Vaccinia Venus -21.9%, Vaccinia mCherry inactive, HCV inh inconclusive and HCMV inh 21.8.
Screening C[C@H](NC(=O)c1nc[nH]c1C(=O)N1CCN(C(=O)OC(C)(C)C)CC1)C(=O)OC(C)(C)C returned Vaccinia Venus -13.8%, Vaccinia mCherry -38.5%, HCV inh 1.7% and HCMV inh 0.6.
`CCOC(=O)C1=C(CN2CCN(c3ccc(OC)cc3)CC2)NC(=O)NC1c1ccc(Cl)cc1` (centres undefined) gave Lassa entry inh inconclusive, Vaccinia Venus -8.9%, Marburg entry inh inconclusive, Vaccinia mCherry -15.3% and HCMV inh inconclusive.
Screening O=C(CF)N(O)c1ccc(C=Cc2ccccc2)cc1 returned Lassa entry inh 1.12µM*, Vaccinia Venus inconclusive, Marburg entry inh 1µM*, Vaccinia mCherry inconclusive, HCV inh inconclusive and HCMV inh -79.4*.
CSCCC(NS(=O)(=O)c1cccs1)C(=O)Nc1ccc(C)c(Cl)c1 (centres undefined) was read as Lassa entry inh -8.1%[46.1 µM], Vaccinia Venus 4.9%, Marburg entry inh -22.3%[46.1 µM], Vaccinia mCherry -1.1% and HCMV inh -7.2.
Screening CCOc1c(Cl)cc(CNc2ccc(N3CCCC3)cc2)cc1OC returned Lassa entry inh inconclusive, Vaccinia Venus -25.6%, Marburg entry inh inconclusive, Vaccinia mCherry -14.6%, HCV inh -7.1% and HCMV inh -65.2*.
`CCN(CC)C(c1ccc(C)cc1)c1nnnn1C1CCCCC1` (centres undefined) gave Lassa entry inh 24.3%, Marburg entry inh -18.0%, HCV inh 35.5µM* and HCMV inh -34.2.
OCCNc1nc2ccccc2nc1NCCO was read as Lassa entry inh -3.8%[46.1 µM], Vaccinia Venus 3.0%, Marburg entry inh -1.8%[46.1 µM], Vaccinia mCherry -25.0%, HCV inh -11.8% and HCMV inh 8.2.
For O=C(N/N=C/c1ccccc1O)C(=O)N1CCCCCC1 the results were Lassa entry inh inconclusive, Vaccinia Venus -26.8%, Marburg entry inh -9.8%[46.1 µM], Vaccinia mCherry 7.94µM*, HCV inh -16.6% and HCMV inh 7.6.
COc1ccc(-n2c(=O)c3ccc(C(=O)NCc4ccc(C)cc4)cc3n(Cc3ccc(F)cc3Cl)c2=O)cc1 was read as Lassa entry inh 1.3%[46.1 µM], Vaccinia Venus 3.3%, Marburg entry inh 4.4%[46.1 µM], Vaccinia mCherry 8.9% and HCMV inh -14.8.
